Test results from PubChem BioAssay (NCATS).
Where “and” joins values, the source holds several entries; their conditions need not be identical. Equal values may be shown once. Inconclusive results are not listed. Calls of active or inactive are those of the source. Unless noted, calls come from the whole dose curve; as a rule, active = well fitted curve in the direction sought with a large enough effect; inconclusive = small, poorly fitted or top-dose-only effect, or another doubt; inactive = no such curve, though single readings can be large; an effect the other way counts as inactive or inconclusive.

How the values were obtained:
[1] = MultiTox-Fluor Cytotoxicity Assay - LYMP1-001 - Live Cells (AID 947);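 note: 0% = DMSO only and full inhibition = tetraoctylammonium bromide control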
[2] = MultiTox-Fluor Cytotoxicity Assay - LYMP1-002 - Dead Cells (AID 960);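 note: 0% = DMSO and 100% = tetraoctylammonium bromide; nearly all actives have a fitted effect of over 60% in size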
Procedure, shortened: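 Human lymphoblastoid cells (LYMP1-002), 2500/well in complete medium, were exposed to compounds for 16 hr at 37 C. Dead-cell protease activity was read as bis-AAF-R110 fluorescence (Ex/Em 485/520), normalized to DMSO and 15 uM tetraoctylammonium bromide; AC50 from Hill fits.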

[3] = Cell Viability - LYMP2-009 (AID 968);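 note: series mostly up to about 92 µM; 0% = DMSO alone and the full-kill end = tetraoctylammonium bromide at 92 µM; nearly all actives have a fitted effect of over 55% in size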
[4] = Cell Viability - LYMP2-024 (AID 988);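 note: plate controls were DMSO only for no effect and 92 µM tetraoctylammonium bromide for full effect; nearly all actives have a fitted effect of over 60% in size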
Procedure, shortened: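 Human lymphoblastoid cells (2500/well) in complete medium were preincubated 5 hr at 37 C, then exposed to compounds for 24 hr at 37 C. Intracellular ATP was read by CellTiter-Glo luminescence; AC50 from Hill-equation fits of concentration-response data.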

[5] = target: Estrogen receptor (Homo sapiens) (UniProt P03372); assay: qHTS assay for small molecule antagonists of estrogen receptor alpha signaling (AID 588513; active = well fitted curve in the direction sought with a large enough effect in the signal ratio, with a control signal flat, not every such curve was filed as active; the % refers to the signal ratio; note: % is set by controls: 0 for no effect and ±100 for the full control effect)
Procedure, shortened: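 Fluorescence from CCF4 substrate after 2 h at room temperature gave reporter activity; cells had been exposed to compound and 0.5nM 17-beta-estradiol for 18 h at 37 C. Hill-equation fitting yielded IC50 and maximal response.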

[6] = target: Estrogen receptor (Homo sapiens) (UniProt P03372); assay: qHTS assay for small molecule agonists of estrogen receptor alpha signaling (AID 588514; calls by dose curve;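 note: 0% = vehicle only and 100% = reference agonist; nearly all actives have a fitted effect of over 70% in size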)
Procedure, shortened: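 ER-alpha-UAS-bla GripTite HEK 293 cells in medium with 2% charcoal/dextran-treated FBS were treated with compound titrations at 37 C for 18 hrs; beta-lactamase reporter read by CCF4 fluorescence after 2 hrs at RT.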

[7] = target: Peroxisome proliferator-activated receptor delta (Homo sapiens) (UniProt Q03181); assay: qHTS assay for small molecule agonists of peroxisome proliferator-activated receptor delta signaling (AID 588534; calls by dose curve;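 note: 0% = DMSO basal wells and 100% = positive control agonist at 10 µM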)
Procedure, shortened: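 Cell-based beta-lactamase reporter assay run in agonist mode: cells seeded and incubated 5 hrs at 37 C, compounds added and incubated 18 hrs at 37 C. CCF4 dye fluorescence read after 2 hrs at RT; EC50 and efficacy from Hill fits.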

[8] = target: Peroxisome proliferator-activated receptor gamma (Homo sapiens) (UniProt P37231); assay: qHTS assay for small molecule agonists of peroxisome proliferator-activated receptor gamma signaling (AID 588536; active = well fitted curve in the direction sought with a large enough effect in the signal ratio, with a control signal flat, not every such curve was filed as active; the % refers to the signal ratio;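 note: 0% = DMSO basal wells and 100% = rosiglitazone at 2 µM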)
Procedure, shortened: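 Test agents, titrated, stimulated HEK293 UAS-bla cells overnight (16 h, 37 C). Substrate CCF4 was then added for two hours at room temperature before fluorescence reading.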

[9] = target: Vitamin D3 receptor (Homo sapiens) (UniProt P11473); assay: qHTS assay for small molecule agonists of vitamin D receptor signaling (AID 588543; calls by dose curve;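 note: 0% = DMSO basal and 100% = reference agonist control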)
Procedure, shortened: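 Reporter cells (HEK293T, VDR-UAS-bla) were seeded in medium with 2% charcoal-stripped serum and incubated 5 h, then compounds in concentration series were added for 16 h at 37 °C. Stimulation was scaled between DMSO basal and 50 nM 1α,25-dihydroxyvitamin D3.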

[10] = target: Thyroid hormone receptor beta (Homo sapiens) (UniProt P10828); assay: qHTS assay for small molecule agonists of thyroid hormone receptor beta signaling (AID 588545; calls by dose curve;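 note: 0% = DMSO only and 100% = 10 nM T3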)
Procedure, shortened: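 TR-UAS-bla GripTite HEK 293 cells (2500/well, medium with 2% charcoal/dextran FBS) were treated in agonist mode for 18 h at 37 C, titrated. Beta-lactamase was read by CCF4 ratio after 2 h; normalized to 10 nM T3 (100%) and DMSO, Hill-fitted for EC50 and efficacy.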

[11] = target: Thyroid hormone receptor beta (Homo sapiens) (UniProt P10828); assay: qHTS assay for small molecule antagonists of thyroid hormone receptor beta signaling (AID 588547; active = well fitted inhibition curve with a large enough effect in the signal ratio, with a control signal flat, not every such curve was filed as active; the % refers to the signal ratio;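 note: cells stimulated with 0.4 nM T3 agonist during compound exposure; series mostly up to about 77 µM; % is set by controls: 0 for no effect and ±100 for the full control effect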); details: TR-UAS-bla HEK293, beta-lactamase ratio, antagonist mode, 18 h
Procedure, shortened: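 TR-UAS-bla GripTite HEK293 cells in 2% charcoal/dextran FBS medium; compounds 0.59 nM to 92 uM with T3 at 0.4nM final, 18 h at 37 C. Beta-lactamase read by CCF4 fluorescence (460/530 nm); Hill fits gave IC50 and efficacy.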

[12] = qHTS assay for small molecule agonists of the antioxidant response element (ARE) signaling pathway (AID 651741; active = well fitted activation curve with a large enough effect in the signal ratio; the % refers to the signal ratio; note: % of control where 0% means no effect)
Procedure, shortened: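 HepG2 ARE-bla cells plated at 2,000 cells/well and incubated 5 h at 37 C/5% CO2 received 23 nL compound in DMSO. After 16 h at 37 C, LiveBLAzer B/G FRET substrate was applied for 2 h at room temperature and fluorescence read.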

[13] = qHTS assay for small molecule activators of the p53 signaling pathway (AID 651743; active = well fitted activation curve with a large enough effect in the signal ratio, not every such curve was filed as active; the % refers to the signal ratio; note: series mostly up to about 92 µM; % of control where 0% means no effect); details: HCT-116 p53RE-bla, beta-lactamase FRET ratio, 16 h; activation: stronger effect = higher value
Procedure, shortened: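 HCT-116 p53RE-bla, 4,000 cells/well; 5 h settle; cpd/DMSO 16 h, 37 C; LiveBLAzer B/G 2 h RT; fluorescence intensity.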

[14] = qHTS assay for environmental chemicals that activate the Aryl hydrocarbon Receptor (AhR) signaling pathway (AID 651777); details: 1A2-DRE human hepatoma cells, luciferase, 24 h; activation: stronger effect = higher value; note: % of control where 0% means no effect; nearly all actives have a fitted effect of over 15% in size
Procedure, shortened: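 Human hepatoma 1A2-DRE cells, stably carrying a dioxin response element and CYP1A2 promoter driving luciferase, were exposed to compounds for 24 hr at 37 C and 5% CO2. Luciferase signal was then read after 30 min One-Glo at room temperature.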

[15] = target: Nuclear receptor subfamily 1 group I member 2 (Rattus norvegicus) (UniProt Q9R1A7); assay: qHTS assay for small molecule activators of the rat pregnane X receptor (rPXR) signaling pathway (AID 651751; call rule not given here; note: 0% is about no effect); details: rPXR reporter cells, luciferase (One-Glo), 24 h
[16] = target: Voltage-gated inwardly rectifying potassium channel KCNH2 (Homo sapiens) (UniProt Q12809); assay: qHTS Assay for Small Molecule Inhibitors of the Human hERG Channel Activity (AID 588834);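 note: top concentration of the series differs between compounds; % is set by controls: 0 for no effect and ±100 for the full control effect; lower thallium flux fluorescence means stronger hERG block; nearly all actives have a fitted effect of over 50% in size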
Procedure, shortened: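 hERG-BacMam U2OS, 2000 cells/well; 0.7X FluxOR loading 1 hr RT dark; cpd ~10 min 37 °C; stim buffer; FDSS fluorescence 2 min @ 1 s; AC50 Hill fit.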

[17] = target: Nuclear receptor ROR-gamma (Homo sapiens) (UniProt P51449); assay: qHTS assay for small molecule antagonists of the retinoid-related orphan receptor gamma (ROR-gamma) signaling pathway (AID 651802); note: series mostly up to about 92 µM; % is set by controls: 0 for no effect and ±100 for the full control effect; nearly all actives have a fitted effect of over 60% in size
Procedure, shortened: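 CHO cells carrying TET-inducible ROR-gamma and an ROR response element–luciferase reporter were exposed to compound, then induced with doxycycline. After 16hr at 37C, luminescence was read; lower signal indicates antagonism.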

[18] = qHTS assay for small molecule activators of the human pregnane X receptor (PXR) signaling pathway (AID 720659; call rule not given here; note: 0% is about no effect)
[19] = target: Bile acid receptor (Homo sapiens) (UniProt Q96RI1); assay: qHTS assay for small molecule agonists of farnesoid X receptor signaling (AID 588527; calls by dose curve;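 note: series mostly up to about 77 µM; 0% = vehicle basal and 100% = reference agonist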); details: HEK293T FXR-UAS-bla, beta-lactamase ratio, 16 h; stronger effect = higher value
Procedure, shortened: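 Read-out: beta-lactamase reporter fluorescence with CCF4 substrate in GeneBLAzer FXR-UAS-bla HEK293T cells, after 16 h compound exposure at 37 C. Response scaled between DMSO basal (0%) and chenodeoxycholic acid at 100 uM (100%).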

[20] = target: Glucocorticoid receptor (Homo sapiens) (UniProt P04150); assay: qHTS assay for small molecule antagonists of glucocorticoid receptor signaling (AID 588533; active = well fitted inhibition curve with a large enough effect in the signal ratio, with a control signal flat, not every such curve was filed as active; the % refers to the signal ratio;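 note: cells stimulated with 2 nM dexamethasone as agonist; % is set by controls: 0 for no effect and ±100 for the full control effect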)
Procedure, shortened: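 Antagonist-mode qHTS: compound titrations added to GRE-bla HeLa cells, then dexamethasone 2 nM final; 18 h, 37 C. CCF4 FRET fluorescence normalized to dexamethasone and DMSO; IC50 from Hill fit.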

Sequence of Bile acid receptor (Homo sapiens) (Q96RI1 whole entry, looked up): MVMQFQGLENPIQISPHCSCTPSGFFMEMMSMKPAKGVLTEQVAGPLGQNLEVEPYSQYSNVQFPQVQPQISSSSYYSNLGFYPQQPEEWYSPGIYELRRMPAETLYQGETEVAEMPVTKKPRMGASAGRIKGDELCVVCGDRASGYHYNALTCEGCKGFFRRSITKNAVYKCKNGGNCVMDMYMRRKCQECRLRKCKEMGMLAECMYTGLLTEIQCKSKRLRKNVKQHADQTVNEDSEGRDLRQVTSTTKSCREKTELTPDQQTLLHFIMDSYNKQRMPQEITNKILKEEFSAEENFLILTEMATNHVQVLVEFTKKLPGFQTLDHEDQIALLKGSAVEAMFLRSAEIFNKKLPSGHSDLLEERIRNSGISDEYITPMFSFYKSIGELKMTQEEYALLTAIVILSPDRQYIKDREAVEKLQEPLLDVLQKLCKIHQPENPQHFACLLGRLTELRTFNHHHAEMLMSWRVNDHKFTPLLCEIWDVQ
Sequence of Peroxisome proliferator-activated receptor delta (Homo sapiens) (Q03181 whole entry, looked up): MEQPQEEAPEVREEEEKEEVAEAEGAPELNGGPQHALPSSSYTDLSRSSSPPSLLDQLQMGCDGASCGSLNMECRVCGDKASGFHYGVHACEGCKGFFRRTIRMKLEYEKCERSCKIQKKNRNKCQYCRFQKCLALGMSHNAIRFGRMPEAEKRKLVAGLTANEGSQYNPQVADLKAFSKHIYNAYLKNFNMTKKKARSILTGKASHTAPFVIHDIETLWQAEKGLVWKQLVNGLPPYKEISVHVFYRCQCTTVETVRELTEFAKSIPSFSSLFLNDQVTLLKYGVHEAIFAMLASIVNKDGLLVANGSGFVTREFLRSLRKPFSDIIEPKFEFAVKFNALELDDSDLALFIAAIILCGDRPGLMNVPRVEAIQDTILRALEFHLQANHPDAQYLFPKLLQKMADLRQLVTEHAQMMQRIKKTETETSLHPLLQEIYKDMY
Sequence of Peroxisome proliferator-activated receptor gamma (Homo sapiens) (P37231 whole entry, looked up): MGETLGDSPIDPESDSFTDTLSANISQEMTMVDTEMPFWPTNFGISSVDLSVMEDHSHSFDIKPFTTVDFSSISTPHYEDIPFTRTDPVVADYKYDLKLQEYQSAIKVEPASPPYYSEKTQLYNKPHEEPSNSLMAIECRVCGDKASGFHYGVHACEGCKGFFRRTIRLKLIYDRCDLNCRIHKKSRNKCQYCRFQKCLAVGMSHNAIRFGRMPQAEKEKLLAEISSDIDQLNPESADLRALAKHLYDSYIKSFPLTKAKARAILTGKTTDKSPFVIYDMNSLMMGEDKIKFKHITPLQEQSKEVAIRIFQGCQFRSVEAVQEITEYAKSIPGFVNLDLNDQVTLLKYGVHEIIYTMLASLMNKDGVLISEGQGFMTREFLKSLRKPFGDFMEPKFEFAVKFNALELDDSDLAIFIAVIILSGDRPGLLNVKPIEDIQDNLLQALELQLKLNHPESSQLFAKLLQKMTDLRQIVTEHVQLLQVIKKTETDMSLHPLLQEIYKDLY
Sequence of Vitamin D3 receptor (Homo sapiens) (P11473 whole entry, looked up): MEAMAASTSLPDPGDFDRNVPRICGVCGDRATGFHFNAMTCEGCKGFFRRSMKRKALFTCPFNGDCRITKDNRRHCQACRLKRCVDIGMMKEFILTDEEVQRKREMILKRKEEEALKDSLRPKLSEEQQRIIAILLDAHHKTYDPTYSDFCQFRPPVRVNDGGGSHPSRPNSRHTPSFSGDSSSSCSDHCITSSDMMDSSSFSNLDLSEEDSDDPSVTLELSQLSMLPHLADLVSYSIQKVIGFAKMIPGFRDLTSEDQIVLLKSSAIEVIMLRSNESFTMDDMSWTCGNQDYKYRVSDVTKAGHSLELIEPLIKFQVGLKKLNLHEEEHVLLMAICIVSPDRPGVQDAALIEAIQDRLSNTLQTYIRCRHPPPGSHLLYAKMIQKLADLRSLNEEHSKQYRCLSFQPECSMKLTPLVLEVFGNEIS
Sequence of Voltage-gated inwardly rectifying potassium channel KCNH2 (Homo sapiens) (Q12809 whole entry, looked up): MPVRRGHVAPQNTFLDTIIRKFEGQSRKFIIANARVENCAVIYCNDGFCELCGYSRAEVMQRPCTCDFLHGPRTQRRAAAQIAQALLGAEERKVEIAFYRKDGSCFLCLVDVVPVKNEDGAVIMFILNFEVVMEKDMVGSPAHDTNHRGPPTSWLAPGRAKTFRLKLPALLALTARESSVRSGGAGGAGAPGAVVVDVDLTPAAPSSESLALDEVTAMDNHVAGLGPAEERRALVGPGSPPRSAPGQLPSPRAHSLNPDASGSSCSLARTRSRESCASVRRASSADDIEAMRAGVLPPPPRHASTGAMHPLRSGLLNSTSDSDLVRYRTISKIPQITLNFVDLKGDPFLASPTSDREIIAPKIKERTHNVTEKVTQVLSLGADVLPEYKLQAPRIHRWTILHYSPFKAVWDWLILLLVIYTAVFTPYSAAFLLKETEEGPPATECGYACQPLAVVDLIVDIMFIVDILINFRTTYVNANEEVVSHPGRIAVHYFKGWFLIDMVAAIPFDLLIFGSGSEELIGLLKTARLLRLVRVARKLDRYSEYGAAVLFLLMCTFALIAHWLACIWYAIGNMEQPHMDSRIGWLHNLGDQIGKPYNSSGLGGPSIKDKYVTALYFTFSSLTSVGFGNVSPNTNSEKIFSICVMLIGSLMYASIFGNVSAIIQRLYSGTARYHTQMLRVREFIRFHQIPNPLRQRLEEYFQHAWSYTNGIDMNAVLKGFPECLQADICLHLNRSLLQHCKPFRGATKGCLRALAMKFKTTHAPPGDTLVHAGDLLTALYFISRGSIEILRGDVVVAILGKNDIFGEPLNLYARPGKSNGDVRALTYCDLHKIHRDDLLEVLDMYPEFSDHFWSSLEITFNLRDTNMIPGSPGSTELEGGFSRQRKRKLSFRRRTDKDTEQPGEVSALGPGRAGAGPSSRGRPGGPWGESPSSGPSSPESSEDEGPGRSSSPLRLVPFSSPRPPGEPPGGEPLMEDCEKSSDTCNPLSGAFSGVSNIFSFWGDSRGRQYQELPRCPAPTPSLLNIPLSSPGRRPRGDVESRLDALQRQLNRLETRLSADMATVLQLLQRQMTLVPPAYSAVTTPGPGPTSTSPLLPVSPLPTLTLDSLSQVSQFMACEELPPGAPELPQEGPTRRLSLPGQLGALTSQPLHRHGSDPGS
Sequence of Glucocorticoid receptor (Homo sapiens) (P04150 whole entry, looked up): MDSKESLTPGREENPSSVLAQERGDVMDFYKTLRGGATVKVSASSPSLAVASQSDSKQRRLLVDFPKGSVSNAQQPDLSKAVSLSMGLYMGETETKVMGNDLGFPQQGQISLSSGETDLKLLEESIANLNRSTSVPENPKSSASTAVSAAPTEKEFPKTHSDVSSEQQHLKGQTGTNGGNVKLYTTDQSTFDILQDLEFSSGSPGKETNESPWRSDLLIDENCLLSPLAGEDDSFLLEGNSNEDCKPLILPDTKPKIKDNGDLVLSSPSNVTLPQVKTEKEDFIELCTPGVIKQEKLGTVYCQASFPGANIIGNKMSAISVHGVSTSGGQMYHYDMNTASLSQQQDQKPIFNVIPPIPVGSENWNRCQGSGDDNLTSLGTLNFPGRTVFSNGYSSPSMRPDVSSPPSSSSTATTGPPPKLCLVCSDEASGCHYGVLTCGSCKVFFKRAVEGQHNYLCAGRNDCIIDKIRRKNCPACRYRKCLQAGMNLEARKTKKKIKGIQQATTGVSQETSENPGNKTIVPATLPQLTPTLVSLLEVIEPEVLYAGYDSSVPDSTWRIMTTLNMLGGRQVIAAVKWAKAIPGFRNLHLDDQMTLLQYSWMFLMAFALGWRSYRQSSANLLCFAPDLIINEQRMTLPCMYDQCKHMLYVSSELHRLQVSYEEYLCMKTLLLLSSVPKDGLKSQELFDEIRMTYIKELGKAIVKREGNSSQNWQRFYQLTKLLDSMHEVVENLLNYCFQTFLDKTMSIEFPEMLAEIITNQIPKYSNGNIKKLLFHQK
Sequence of Nuclear receptor subfamily 1 group I member 2 (Rattus norvegicus) (Q9R1A7 whole entry, looked up): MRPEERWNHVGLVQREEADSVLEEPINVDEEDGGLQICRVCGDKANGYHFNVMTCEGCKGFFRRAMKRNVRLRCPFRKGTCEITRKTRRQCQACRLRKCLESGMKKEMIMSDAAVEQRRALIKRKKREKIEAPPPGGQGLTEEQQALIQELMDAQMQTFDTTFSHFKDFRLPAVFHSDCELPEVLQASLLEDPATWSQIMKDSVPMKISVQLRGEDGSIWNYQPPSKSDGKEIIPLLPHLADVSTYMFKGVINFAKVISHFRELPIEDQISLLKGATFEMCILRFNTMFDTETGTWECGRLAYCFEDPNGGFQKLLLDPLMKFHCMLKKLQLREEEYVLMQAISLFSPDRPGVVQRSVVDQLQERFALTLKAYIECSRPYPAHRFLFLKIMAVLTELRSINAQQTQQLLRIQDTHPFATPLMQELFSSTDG
Sequence of Estrogen receptor (Homo sapiens) (P03372 whole entry, looked up): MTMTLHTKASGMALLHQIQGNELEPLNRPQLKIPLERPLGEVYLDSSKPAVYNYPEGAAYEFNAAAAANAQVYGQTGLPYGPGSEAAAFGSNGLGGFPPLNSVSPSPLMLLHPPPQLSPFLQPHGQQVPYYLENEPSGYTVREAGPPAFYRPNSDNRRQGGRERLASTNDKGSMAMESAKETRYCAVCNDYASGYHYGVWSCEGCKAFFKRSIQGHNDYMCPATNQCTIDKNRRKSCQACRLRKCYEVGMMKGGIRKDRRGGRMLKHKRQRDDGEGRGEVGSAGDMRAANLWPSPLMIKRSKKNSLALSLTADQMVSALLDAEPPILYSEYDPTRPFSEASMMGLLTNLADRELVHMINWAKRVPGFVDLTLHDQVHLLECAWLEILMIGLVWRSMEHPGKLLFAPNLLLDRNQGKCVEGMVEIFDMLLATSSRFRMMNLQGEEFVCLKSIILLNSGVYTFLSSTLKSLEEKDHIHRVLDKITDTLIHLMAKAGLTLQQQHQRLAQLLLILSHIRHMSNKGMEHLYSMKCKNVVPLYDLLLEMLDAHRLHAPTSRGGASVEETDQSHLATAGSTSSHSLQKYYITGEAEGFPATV

CCOP(=S)(OCC)SCSC(C)(C)C
inactive: Potency [1] | Potency [2] | Potency [3] | Potency [4] | Potency [5] | Potency [6] | outcome [7] | outcome [8] | outcome [9] | outcome [10] | activity change % (negative = inhibition) [11] -5% and -15.6% | Potency [12] | activation [13] 3.78% and -1.22% | activation [14] 0.254% and 2.38% | max response [15] 3.05% and 5.9%

C=C(Cl)Cl
inactive: Potency [1] | Potency [2] | Potency [3] | Potency [4] | Potency [5] | Potency [6] | outcome [7] | outcome [8] | outcome [10] | activity change % (negative = inhibition) [11] -6% | Potency [16] | Potency [12] | activation [13] -1.18% | Potency [17] | max response [15] -3.03% | outcome [18]

ClC(Cl)=C(Cl)Cl
inactive: Potency [1] | Potency [2] | Potency [3] | Potency [4] | activation [19] 0.975% and -2.66% | outcome [8] | outcome [9] | outcome [10] | activity change % (negative = inhibition) [11] -10.3% and -3.55% | Potency [16] | Potency [12] | activation [13] -0.0832% and 0.219% | activation [14] -0.882% and 0.706% | Potency [17] | max response [15] -0.799% and 2.48% | outcome [18]

COc1ccc(N)cc1
inactive: Potency [1] | Potency [2] | Potency [3] | Potency [4] | Potency [20] | outcome [7] | outcome [8] | outcome [10] | activity change % (negative = inhibition) [11] 8.16% and -11.7% | Potency [16] | activation [13] -2.17% and -1.84% | activation [14] 1.03% and 6.89% | Potency [17] | outcome [18]

[O-][Br+2]([O-])O
inactive: Potency [2] | Potency [3] | Potency [4] | Potency [5] | Potency [6] | Potency [20] | outcome [7] | outcome [8] | outcome [9] | outcome [10] | activity change % (negative = inhibition) [11] 6.91% and -5.45% | Potency [16] | Potency [12] | activation [13] -0.499% and 0.319% | activation [14] 0.946% and -0.602% | Potency [17]

Clc1ccc2ccccc2c1
inactive: Potency [1] | Potency [2] | Potency [3] | Potency [4] | Potency [5] | Potency [6] | activation [19] -2.62% | Potency [20] | outcome [7] | outcome [8] | outcome [9] | outcome [10] | activity change % (negative = inhibition) [11] -12% | Potency [16] | Potency [12] | activation [13] 1.92% | activation [14] 0.057% | Potency [17] | max response [15] 7.07% | outcome [18]

C[N+](C)(C)Cc1ccccc1
inactive: Potency [1] | Potency [3] | Potency [4] | Potency [5] | Potency [6] | activation [19] -0.315% and 0.14% | Potency [20] | outcome [7] | outcome [8] | outcome [9] | outcome [10] | activity change % (negative = inhibition) [11] -5.57% and -5.51% | Potency [16] | Potency [12] | activation [14] -0.332% and -0.436% | Potency [17] | max response [15] -3.63% and -0.669% | outcome [18]

C=CC(=C)C
inactive: Potency [1] | Potency [3] | Potency [4] | Potency [5] | Potency [6] | activation [19] -1.71% | Potency [20] | outcome [7] | outcome [8] | outcome [9] | outcome [10] | activity change % (negative = inhibition) [11] 3.52% | Potency [16] | activation [13] -2.92% | activation [14] -0.578% | Potency [17] | max response [15] 11% | outcome [18]

CCOc1ccc(N)cc1
inactive: Potency [2] | Potency [3] | Potency [4] | Potency [5] | Potency [6] | activation [19] -2.12% | Potency [20] | outcome [7] | outcome [9] | outcome [10] | activity change % (negative = inhibition) [11] -6.64% | Potency [16] | activation [13] 1.96% | activation [14] 1.6% | Potency [17] | max response [15] 3.36% | outcome [18]

CC(C)(C)OOC(C)(C)C
inactive: Potency [1] | Potency [2] | Potency [3] | Potency [4] | Potency [5] | Potency [6] | activation [19] -0.0913% | Potency [20] | outcome [7] | outcome [8] | outcome [10] | activity change % (negative = inhibition) [11] -4.91% | Potency [16] | Potency [12] | activation [13] -4.97% | activation [14] -0.903% | Potency [17] | max response [15] 2.42% | outcome [18]

C=CC(C)=O
inactive: Potency [1] | Potency [2] | Potency [3] | Potency [4] | Potency [5] | Potency [6] | activation [19] -1.53% | Potency [20] | outcome [7] | outcome [8] | Potency [16] | Potency [12] | activation [13] -2.21% | activation [14] 1.86% | Potency [17] | max response [15] 1.84% | outcome [18]
